Source: PubChem BioAssay (Tox21)
Inconclusive results are not listed. Activity calls are given as the source filed them. The call rests on the fitted dose curve; in most records, active means well fitted activation curve with a large enough effect in the signal ratio in the repeat runs (not every such curve was filed as active); inconclusive means weak or mixed curves, or effect the other way; inactive means flat fitted curve, though single readings scatter; the % refers to the signal ratio.

Test: qHTS assay to identify small molecule agonists of the endoplasmic reticulum stress response signaling pathway (AID 1159516)
Settings: ESRE-bla HeLa, ER stress beta-lactamase reporter, 5 h; series mostly up to 61 µM; activation: at the top concentration
Method in brief: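 CellSensor ESRE-bla HeLa cells, carrying a beta-lactamase reporter driven by the ER stress response element, were plated overnight and exposed to compounds for 5 hr at 37 C. Reporter activity was read as FRET substrate fluorescence after 2 hr at room temperature.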
On the % scale 0 is the no-effect control and ±100 the full control effect.

Compound	activation
COc1ccccc1N1CCN(CC(O)COc2cc(OC)c(OC)c(OC)c2)CC1 (stereo not given)	0.258% (inactive)
CC(=O)O[C@@H]1CC2C3CCc4cc(OC(=O)c5ccccc5)ccc4C3CCC2(C)[C@H]1OC(C)=O (stereo not given in full)	-0.775% (inactive)
C/C=C(\C)C=O	0.18% [at 78.8 µM] (inactive)
CCCCCCCCCCCCCCBr	-0.394% [at 78.8 µM] (inactive)
NNC(=O)CCCCC(=O)NN	-0.37% (inactive)
Nc1nc(Cl)cc(Cl)n1	-3.98% (inactive)
C=CCON/C(CCC)=C1\C(=O)CC(C)(C)C(C(=O)OC)=C1O	1.22% (inactive)
CCCCOCCCC	0.266% (inactive)
CCCC(C)C(O)CC (stereo not given)	0.786% (inactive)
Cc1cc(C)c(N)c(Cl)c1	-0.0827% (inactive)
CC(C)(C)OC(=O)c1ccccc1C(=O)O	0.0459% (inactive)
C=CC(=O)OCC[N+](C)(C)C	0.526% [at 78.8 µM] (inactive)
CC/C=C\CCOC(=O)c1ccccc1	-1.59% (inactive)
O=P(O)(O)C(O)(Cc1cccnc1)P(=O)(O)O	-0.263% (inactive)
CCN1CCN(C(=O)N[C@@H](C(=O)N[C@@H]2C(=O)N3[C@@H]2SC(C)(C)[C@H]3C(=O)O)c2ccccc2)C(=O)C1=O	-1.68% (inactive)
COC(=O)N/N=C/c1c[n+]([O-])c2ccccc2[n+]1[O-]	4.41% (inactive)
CCCCCCCCCCCCCCCC(=O)OC	-1.02% [at 28.5 µM] (inactive)
Cc1ccccc1C#N	-4.2% (inactive)
C[C@H]1COc2c(C3(N)CC3)c(F)cc3c(=O)c(C(=O)O)cn1c23	-0.227% (inactive)
CC(C)=CCC/C(C)=C\C#N	2.23% (inactive)
N#CC1(N)CCCCC1	0.17% [at 78.8 µM] (inactive)
NCC1CCC(C(=O)Oc2ccc(CCC(=O)O)cc2)CC1 (stereo not given)	0.237% (inactive)
O=S(=O)(O)CC(O)CCl (stereo not given)	-0.0241% (inactive)
CCCCCCCCCCCCCCCC/C=C/C1CC(=O)OC1=O (stereo not given)	0.701% (inactive)
Cc1ccc(Br)cc1	1.51% (inactive)
